Reference: PubChem BioAssay (Tox21)
Results filed as inconclusive are left out. The source made the active and inactive calls. Unless noted, the call rests on the fitted dose curve; in most records, active means well fitted curve in the direction sought with a large enough effect in the repeat runs; inconclusive means weak or mixed curves; inactive means no such curve, though single readings can be large; an effect the other way counts as inactive or inconclusive.

Assays:
[1] = qHTS assay to test for compound auto fluorescence at 535 nm (green) in HEK293 cells (AID 720680)
[2] = qHTS assay to test for compound auto fluorescence at 460 nm (blue) in HEK293 cell free culture (AID 720681)
How it was run: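 Test compounds were pinned into cell-free culture medium (DMEM with 10% FBS) and fluorescence was read directly at Ex/Em 405/460 nm. Signals were expressed as fluorescence equivalents of triamterene, with DMSO vehicle as control.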

[3] = qHTS assay to test for compound auto fluorescence at 535 nm (green) in HEK293 cell free culture (AID 720682)
How it was run: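 Steps: dispense DMEM/10% FBS into empty wells; pin in compound or DMSO; measure fluorescence at 485/535 nm. Values are fluorescein equivalents.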

[4] = qHTS assay to test for compound auto fluorescence at 590 nm (red) in HEK293 cell free culture (AID 720683)
How it was run: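 Tox21 10K library compounds were pinned into cell-free DMEM with 10% FBS and fluorescence was read at excitation 540 nm. Activity is expressed as Rose Bengal sodium equivalency.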

[5] = qHTS assay to test for compound auto fluorescence at 590 nm (red) in HepG2 cell free culture (AID 720684)
How it was run: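 Red fluorescence (540 nm excitation, 590 nm emission) was measured after compound transfer into cell-free MEM supplemented with 10% FBS. Values are equivalencies against Rose Bengal sodium.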

[6] = qHTS assay to test for compound auto fluorescence at 460 nm (blue) in HepG2 cell free culture (AID 720685)
How it was run: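 Compound (23 nL) or DMSO pinned into cell-free MEM with 10% FBS; blue fluorescence read at 405/460 nm excitation/emission, expressed as auto-fluorescence equivalency to triamterene.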

[7] = qHTS assay to test for compound auto fluorescence at 535 nm (green) in HepG2 cell free culture (AID 720686)
[8] = qHTS assay to test for compound auto fluorescence at 460 nm (blue) in HepG2 cells (AID 720687)
How it was run: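 Cells (2,000/well in MEM with 10% FBS) attached overnight at 37 C, then were exposed to compound or DMSO for 1 hr at 37 C, 5% CO2. Fluorescence read at Ex/Em 405/460 nm, expressed as triamterene-equivalent signal.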

[9] = molecular target: Glucocorticoid receptor (Homo sapiens) (UniProt P04150); assay: qHTS assay to identify small molecule agonists of the glucocorticoid receptor (GR) signaling pathway (AID 720691; active means well fitted activation curve with a large enough effect in the signal ratio in the repeat runs, not every such curve was filed as active; the % refers to the signal ratio)
Chain of Glucocorticoid receptor (Homo sapiens) (P04150 whole entry, looked up): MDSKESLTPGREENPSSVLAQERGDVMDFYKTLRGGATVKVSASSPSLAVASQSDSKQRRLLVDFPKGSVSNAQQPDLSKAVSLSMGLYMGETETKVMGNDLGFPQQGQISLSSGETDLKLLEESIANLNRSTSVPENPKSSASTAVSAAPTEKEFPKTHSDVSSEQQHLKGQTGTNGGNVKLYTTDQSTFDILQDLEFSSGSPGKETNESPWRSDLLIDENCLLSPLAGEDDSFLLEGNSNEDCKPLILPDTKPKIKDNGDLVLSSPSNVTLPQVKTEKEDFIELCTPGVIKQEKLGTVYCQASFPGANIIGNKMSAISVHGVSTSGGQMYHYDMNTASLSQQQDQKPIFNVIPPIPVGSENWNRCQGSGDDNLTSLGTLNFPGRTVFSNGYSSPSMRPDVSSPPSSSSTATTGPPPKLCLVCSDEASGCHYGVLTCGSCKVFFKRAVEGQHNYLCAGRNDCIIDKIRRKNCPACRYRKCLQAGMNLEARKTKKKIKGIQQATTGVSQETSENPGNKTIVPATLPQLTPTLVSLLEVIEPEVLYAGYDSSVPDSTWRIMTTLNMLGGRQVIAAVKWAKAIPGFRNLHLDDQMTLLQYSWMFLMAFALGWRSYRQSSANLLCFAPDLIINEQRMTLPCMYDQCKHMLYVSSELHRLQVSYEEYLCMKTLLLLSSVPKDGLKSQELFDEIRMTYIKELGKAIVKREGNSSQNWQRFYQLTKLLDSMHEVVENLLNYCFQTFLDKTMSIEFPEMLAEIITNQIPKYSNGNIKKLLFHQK
How it was run: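 Agonist mode in a HeLa line carrying a GRE-controlled beta-lactamase reporter. Compounds act for 18 h at 37 C before a 2 h room-temperature FRET substrate step and fluorescence reading.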

[10] = molecular target: Glucocorticoid receptor (Homo sapiens) (UniProt P04150); assay: qHTS assay to identify small molecule antagonists of the glucocorticoid receptor (GR) signaling pathway (AID 720692; active means well fitted inhibition curve with a large enough effect in the signal ratio in the repeat runs, not every such curve was filed as active; the % refers to the signal ratio)
How it was run: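 Cells plated, rested 4 h at 37 C/5% CO2; compounds in DMSO pin-transferred; dexamethasone added to 5 nM final; 18 h at 37 C; B/G FRET substrate added, 2 h room temperature; fluorescence measured.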

[11] = qHTS assay to identify small molecule antagonists of the glucocorticoid receptor (GR) signaling pathway - cell viability counter screen (AID 720693); further: nearly all actives have a fitted effect of over 55% in size
[12] = qHTS assay for identifying genotoxic compounds that show differential cytotoxicity against isogenic chicken DT40 cell lines with known DNA damage response pathways - wild type cell line (AID 743012); further: nearly all actives have a fitted effect of over 60% in size
How it was run: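 Cells (DT40 wild type, 300/well) are treated with DMSO-dissolved compounds after a ~0.5 h pre-incubation and kept 40 h at 37 C/5% CO2. Viability is then measured by CellTiter-Glo luminescence following 30 min at room temperature.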

[13] = qHTS assay to identify small molecule antagonists of the androgen receptor (AR) signaling pathway - cell viability counter screen (AID 743033; further: nearly all actives have a fitted effect of over 45% in size)
[14] = molecular target: Androgen receptor (Homo sapiens) (UniProt P10275); assay: qHTS assay to identify small molecule antagonists of the androgen receptor (AR) signaling pathway (AID 743035; active means well fitted inhibition curve with a large enough effect in the signal ratio in the repeat runs, not every such curve was filed as active; the % refers to the signal ratio)
Chain of Androgen receptor (Homo sapiens) (P10275 whole entry, looked up): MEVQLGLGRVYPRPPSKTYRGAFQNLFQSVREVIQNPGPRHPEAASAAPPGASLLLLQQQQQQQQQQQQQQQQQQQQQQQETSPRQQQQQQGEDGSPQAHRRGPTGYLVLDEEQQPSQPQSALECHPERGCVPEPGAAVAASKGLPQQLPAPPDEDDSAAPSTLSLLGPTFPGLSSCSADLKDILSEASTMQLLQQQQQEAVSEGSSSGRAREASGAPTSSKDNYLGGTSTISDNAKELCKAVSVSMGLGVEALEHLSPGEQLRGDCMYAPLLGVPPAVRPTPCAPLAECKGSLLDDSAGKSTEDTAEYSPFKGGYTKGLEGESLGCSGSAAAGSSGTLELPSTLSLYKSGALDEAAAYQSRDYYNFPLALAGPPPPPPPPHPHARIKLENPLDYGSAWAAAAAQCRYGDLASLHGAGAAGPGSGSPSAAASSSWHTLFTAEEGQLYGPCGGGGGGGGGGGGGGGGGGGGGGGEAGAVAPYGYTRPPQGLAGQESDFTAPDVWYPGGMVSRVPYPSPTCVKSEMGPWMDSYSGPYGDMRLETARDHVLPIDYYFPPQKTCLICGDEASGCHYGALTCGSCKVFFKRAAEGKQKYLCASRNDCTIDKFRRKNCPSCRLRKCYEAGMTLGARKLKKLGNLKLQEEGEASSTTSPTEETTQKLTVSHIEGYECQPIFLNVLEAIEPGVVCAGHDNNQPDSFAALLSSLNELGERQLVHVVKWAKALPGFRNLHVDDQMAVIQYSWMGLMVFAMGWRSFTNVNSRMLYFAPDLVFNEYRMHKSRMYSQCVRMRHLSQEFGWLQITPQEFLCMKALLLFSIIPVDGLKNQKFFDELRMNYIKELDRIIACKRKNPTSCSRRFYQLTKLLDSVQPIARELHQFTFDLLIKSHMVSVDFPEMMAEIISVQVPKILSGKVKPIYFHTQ
How it was run: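 Antagonism is scored as loss of R1881-driven beta-lactamase reporter expression in HEK293 cells carrying the reporter under a UAS element, after 16 h co-treatment at 37C and a 2 h room-temperature FRET substrate read.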

[15] = molecular target: Androgen receptor (Homo sapiens) (UniProt P10275); assay: qHTS assay to identify small molecule agonists of the androgen receptor (AR) signaling pathway using the MDA cell line (AID 743040; further: nearly all actives have a fitted effect of over 20% in size)
How it was run: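 MDA-kb2 breast carcinoma cells stably carrying an MMTV-driven luciferase reporter (AR- and GR-responsive) were seeded and held 5 h at 37C, 0% CO2, then exposed to compounds in DMSO for 16 h. Luminescence was read 30 min after ONE-Glo addition.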

[16] = qHTS assay to identify small molecule antagonists of the androgen receptor (AR) signaling pathway using the MDA cell line - cell viability counter screen (AID 743041; further: nearly all actives have a fitted effect of over 45% in size)
How it was run: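 MDA-kb2 AR-luc human breast carcinoma cells (MMTV-luciferase, AR/GR responsive) were treated with compounds plus R1881 agonist for 16 h at 37 °C. Viability was read as CellTiter-Fluor fluorescence in the same wells as the reporter assay.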

[17] = molecular target: Androgen receptor (Homo sapiens) (UniProt P10275); assay: qHTS assay to identify small molecule antagonists of the androgen receptor (AR) signaling pathway using the MDA cell line (AID 743042; further: nearly all actives have a fitted effect of over 55% in size)
How it was run: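 MDA-kb2 cells (human breast carcinoma, stably carrying an MMTV-luciferase reporter responsive to AR and GR) were plated at 3,000 cells/well and preincubated 5 hr at 37C, then given compound plus R1881 agonist for 16 h. ONE-Glo luminescence was read.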

[18] = qHTS assay for identifying genotoxic compounds that show differential cytotoxicity against isogenic chicken DT40 cell lines with known DNA damage response pathways - Rad54/Ku70 mutant cell line (AID 743015); further: nearly all actives have a fitted effect of over 60% in size
[19] = qHTS assay for identifying genotoxic compounds that show differential cytotoxicity against isogenic chicken DT40 cell lines with known DNA damage response pathways - Rev3 mutant cell line (AID 743014); further: nearly all actives have a fitted effect of over 55% in size
On the % scale 0 is the no-effect control and ±100 the full control effect.

CC(C)COC(=O)c1ccccc1
inactive: outcome [1] | outcome [2] | outcome [3] | outcome [4] | outcome [5] | outcome [6] | outcome [7] | outcome [8] | Potency [9] | outcome [10] | outcome [11] | Potency [12] | outcome [13] | outcome [14] | Potency [15] | Potency [16] | outcome [17]

CC(O)CC(C)O (stereo not given)
inactive: outcome [1] | outcome [2] | outcome [3] | outcome [4] | outcome [5] | outcome [6] | outcome [7] | outcome [8] | Potency [9] | outcome [10] | outcome [11] | Potency [12] | outcome [13] | Potency [16]

Cc1ncc([N+](=O)[O-])n1CC(C)O (stereo not given)
inactive: outcome [1] | outcome [2] | outcome [3] | outcome [4] | outcome [5] | outcome [6] | outcome [7] | outcome [8] | Potency [9] | outcome [10] | outcome [11] | Potency [12] | Potency [18] | outcome [13] | Potency [16]

O/N=C/C=N/O
inactive: outcome [1] | outcome [2] | outcome [3] | outcome [4] | outcome [5] | outcome [6] | outcome [7] | outcome [8] | Potency [9] | outcome [10] | outcome [11] | Potency [12] | Potency [18] | outcome [13] | Potency [16]

CC1=C(C(=O)O)N2C(=O)[C@@H](NC(=O)[C@H](N)C3=CCC=CC3)[C@H]2SC1
inactive: outcome [1] | outcome [2] | outcome [3] | outcome [4] | outcome [5] | outcome [6] | outcome [7] | outcome [8] | Potency [9] | outcome [10] | outcome [11] | Potency [12] | Potency [19] | Potency [18] | outcome [13] | Potency [16]

O=Cc1cc2ccccc2o1
inactive: outcome [1] | outcome [2] | outcome [3] | outcome [4] | outcome [5] | outcome [6] | outcome [7] | outcome [8] | Potency [9] | outcome [10] | outcome [11] | Potency [12] | Potency [19] | Potency [18] | outcome [13] | Potency [16]

CC(C)Nc1ccccc1
inactive: outcome [1] | outcome [2] | outcome [3] | outcome [4] | outcome [5] | outcome [6] | outcome [7] | outcome [8] | Potency [9] | outcome [10] | outcome [11] | Potency [12] | Potency [19] | Potency [18] | outcome [13] | Potency [16]

CC(C)=CCC[C@@](C)(O)[C@H]1CC=C(C)CC1
inactive: outcome [1] | outcome [2] | outcome [3] | outcome [4] | outcome [5] | outcome [6] | outcome [7] | outcome [8] | Potency [9] | outcome [10] | outcome [11] | Potency [12] | Potency [19] | Potency [18] | outcome [13] | Potency [16]

CC(C)(C)NC[C@H](O)COc1cccc2c1CCCC2=O
inactive: fluorescence, % of fluorescein [1] 0.0019% [at 18.6 µM] | fluorescence, % of fluorescent control [2] 0.0024% [at 18.6 µM] | activity change [3] -0.0347% [at 18.6 µM] | fluorescence, % of fluorescent control [4] -0.286% [at 18.6 µM] | fluorescence, % of Rose Bengal [5] 0.355% [at 18.6 µM] | fluorescence, % of fluorescent control [6] -0.0088% [at 18.6 µM] | fluorescence, % of fluorescein control [7] -0.0049% [at 18.6 µM] | fluorescence, % of fluorescent control [8] 0.0464% [at 18.6 µM] | Potency [9] | outcome [10] | outcome [11] | Potency [12] | Potency [18] | Potency [16]

CC1OCCC1=O (stereo not given)
inactive: outcome [1] | outcome [2] | outcome [3] | outcome [4] | outcome [5] | outcome [6] | outcome [7] | outcome [8] | Potency [9] | outcome [10] | outcome [11] | Potency [12] | Potency [19] | Potency [18] | outcome [13] | Potency [16]

O=[N+]([O-])c1c(Cl)cc(Cl)cc1Cl
inactive: outcome [1] | outcome [2] | outcome [3] | outcome [4] | outcome [5] | outcome [6] | outcome [7] | outcome [8] | Potency [9] | outcome [10] | outcome [11] | Potency [12] | Potency [19] | Potency [18] | outcome [13] | Potency [16]

CN(C)CCCO[C@@H]1[C@H]2OC(C)(C)O[C@H]2O[C@@H]1C(O)CO (stereo not given in full)
inactive: outcome [1] | outcome [2] | outcome [3] | outcome [4] | outcome [5] | outcome [6] | outcome [7] | outcome [8] | Potency [9] | outcome [10] | outcome [11] | Potency [12] | Potency [18] | outcome [13] | Potency [16]

CC(=O)C1C(=O)C=C(C)OC1=O (stereo not given)
inactive: outcome [1] | outcome [2] | outcome [3] | outcome [4] | outcome [5] | outcome [6] | outcome [7] | outcome [8] | Potency [9] | outcome [10] | outcome [11] | Potency [12] | Potency [19] | Potency [18] | outcome [13] | Potency [16]

CC1(C)CC(OC(=O)CCCCCCCCC(=O)OC2CC(C)(C)NC(C)(C)C2)CC(C)(C)N1
inactive: fluorescence, % of fluorescein [1] -0.0999% [at 18.6 µM] | fluorescence, % of fluorescent control [2] -0.182% [at 18.6 µM] | activity change [3] -0.0076% [at 18.6 µM] | fluorescence, % of fluorescent control [4] 0.038% [at 18.6 µM] | fluorescence, % of Rose Bengal [5] 0.143% [at 18.6 µM] | fluorescence, % of fluorescent control [6] -0.0702% [at 18.6 µM] | fluorescence, % of fluorescein control [7] -0.17% [at 18.6 µM] | fluorescence, % of fluorescent control [8] -0.0104% [at 18.6 µM] | Potency [9] | outcome [10] | outcome [11] | Potency [12] | Potency [19] | Potency [18] | outcome [13] | Potency [16]

O=C1CCC(=O)N1Cl
inactive: outcome [1] | outcome [2] | outcome [3] | outcome [4] | outcome [5] | outcome [6] | outcome [7] | outcome [8] | Potency [9] | outcome [10] | outcome [11] | Potency [12] | Potency [19] | Potency [18] | outcome [13] | Potency [16]

C[Si]1(C)O[Si](C)(C)O[Si](C)(C)O[Si](C)(C)O[Si](C)(C)O1
inactive: outcome [1] | outcome [2] | outcome [3] | outcome [4] | outcome [5] | outcome [6] | outcome [7] | outcome [8] | Potency [9] | outcome [10] | outcome [11] | Potency [12] | Potency [18] | outcome [13] | Potency [16]

CCCCOC(=O)C(C)O (stereo not given)
inactive: outcome [1] | outcome [2] | outcome [3] | outcome [4] | outcome [5] | outcome [6] | outcome [7] | outcome [8] | Potency [9] | outcome [10] | outcome [11] | Potency [12] | Potency [19] | Potency [18] | outcome [13] | Potency [16]
